# Measured values reported in PubChem BioAssay (EPA / NIEHS).
# Several values for one entry are separate records, joined by “and”; a condition that tells them apart may be missing. Equal entries are not always repeated. A structure can be active in one record and inactive in another. Activity calls are given as the source filed them. The calls were made as follows: active = hit-call score of the fitted dose curve at least 0.9, where 1 is the maximum; inactive = score below 0.9.
# Test: BSK_BT_PBMCCytotoxicity: PBMC Cytotoxicity Assessment in the BioMAP Diversity Plus: BT Assay (AID 2284225)
# Conditions: primary human B cells with PBMC
# Description: BSK_BT is a cell-based, multiplexed-readout assay that uses B cell and peripheral blood mononuclear cells, a human vascular primary cell co-culture, with measurements taken at 24 hours after chemical dosing in a microplate: 96-well plate.BSK_BT_PBMCCytotoxicity is an assay component measured in the BSK_BT assay. It measures dehydrogenase activity, a form of viability reporter, as detected with fluorescence intensity signals by Alamar Blue Reduction technology.Data from the assay component BSK_BT_PBMCCytotoxicity was analyzed at the endpoint, BSK_BT_PBMCCytotoxicity, in the positive analysis fitting direction relative to DMSO as the negative control and baseline of activity. Using a type of viability reporter, gain or loss-of-signal activity can be used to understand cellular changes in viability. To generalize the intended target to other relatable targets, this assay endpoint is annotated to the 'cell cycle' intended target family, where the subfamily is 'cytotoxicity'.
# The levels of cell surface (or secreted, indicated by the prefix "s") biomarker endpoints were measured by ELISA. Overt cytotoxicity to cells in confluent adherent cultures (all systems other than the BT system) was assessed by measuring total protein levels using sulforhodamine B (SRB) staining in parallel cultures at the time of biomarker measurements, indicated as SRB endpoints. For proliferation assays for adherent cell types, individual cell types are cultured at sub-confluence and relative cell numbers quantified by SRB staining at time points optimized for each system (48 h: 3C and CASM3C systems; 72 h: BT and HDF3CGF systems; 96 h: SAg system). SRB was performed by staining cells with 0.1% SRB after fixation with 10% TCA and reading wells at 560 nm.Viability and proliferation of PBMC (T cells) was quantified by Alamar Blue reduction for the SAg and BT systems. For PBMC viability (referred to as PBMC Cytotoxicity within the assay endpoint names), cells were plated (75,000/well in a 96-well plate) and then chemical samples added for 1 h before addition of activators, SEB and TSST-1 (20 ng/mL final concentration each). Cells were incubated for 90 h. Then, Alamar Blue (20 uL/well) (Invitrogen, Cat DAL1100) was added for 6 h, and the plates were read with a fluorescence microplate reader at 546/580 nm (excitation/emission). For PBMC proliferation, cells were plated and activated as above but incubated for only 16 h prior to addition of Alamar Blue. Plates were read after 6 h.
Compound,AC50,outcome
C=CC(=O)OCC(CC)(COC(=O)C=C)COC(=O)C=C,2.98 µM (active),–
O=C(O)C(F)(OC(F)(F)C(F)(F)C(F)(F)F)C(F)(F)F (centres undefined),0.22 µM (active),inactive
COP(N)(=S)OC,–,inactive
OCC(F)(F)OC(F)(F)C(F)(F)OC(F)(F)C(F)(F)OC(F)(F)CO,–,inactive
N#Cc1cc([N+](=O)[O-])ccc1N,–,inactive
FC(F)(F)C(F)(C(F)(F)F)C(F)(F)C(F)(F)CC1CO1 (centres undefined),–,inactive
O=S1(=O)OCC2C(CO1)C1(Cl)C(Cl)=C(Cl)C2(Cl)C1(Cl)Cl (centres undefined),32.9 µM (active),–
O=c1ssc(Cl)c1Cl,6.76 µM (active),–
ClC(Cl)=C(c1ccc(Cl)cc1)c1ccccc1Cl,37.2 µM (active),–
Cc1ccc2c(c1N)C(=O)c1ccccc1C2=O,–,inactive
CC(O)C(F)(F)C(F)(F)F (centres undefined),–,inactive
COC(=O)C(F)(F)C(F)(F)OC(F)(C(F)(F)F)C(F)(F)OC(F)=C(F)F (centres undefined),–,inactive
CCOP(=S)(NC(C)C)Oc1ccccc1C(=O)OC(C)C (centres undefined),–,inactive
COP(=O)(O)OC,–,inactive
O=P(OCC(Br)CBr)(OCC(Br)CBr)OCC(Br)CBr (centres undefined),–,inactive
O=C(O)C(F)(F)C(F)(F)C(=O)O,–,inactive
CCCCOCCOP(=O)(OCCOCCCC)OCCOCCCC,–,inactive
CC(C)(C)c1ccccc1OP(=O)(Oc1ccccc1)Oc1ccccc1,–,inactive
CC(C)Nc1ccc(Nc2ccccc2)cc1,2.89 µM (active),–

Compound,AC50,outcome
c1ccc2c(c1)sc1ccccc12,–,inactive
O=C(O)C=CC(F)(C(F)(F)F)C(F)(F)F,–,inactive
CCCCC(CC)COP(=O)(Oc1ccccc1)Oc1ccccc1 (centres undefined),36.7 µM (active),–
C=CC(=O)OCC(F)(F)C(F)F,30 µM (active) and 23.6 µM (active),–
Nc1ccc([N+](=O)[O-])cc1Cl,–,inactive
O=S(=O)(F)C(F)(F)C(F)(F)C(F)(F)C(F)(F)C(F)(F)C(F)(F)C(F)(F)C(F)(F)F,–,inactive
CCOP(=S)(S)OCC,–,inactive
O=C(O)C(F)(F)OC(F)(F)C(F)(F)OC(F)(F)C(=O)O,–,inactive
CCOP(=S)(OCC)SCS(=O)(=O)CC,–,inactive
Cc1c([N+](=O)[O-])cc2c(c1[N+](=O)[O-])C(C)(C)CC2(C)C,33.2 µM (active),–
CCCCC(CC)COC(=O)c1c(Br)c(Br)c(Br)c(Br)c1C(=O)OCC(CC)CCCC (centres undefined),–,inactive
CCOP(=S)(OCC)SCn1nnc2ccccc2c1=O,–,inactive
CCOP(=S)(OCC)SCSc1ccc(Cl)cc1,–,inactive
N#Cc1c(-c2ccc(Cl)cc2)[nH]c(C(F)(F)F)c1Br,2.33 µM (active),–
NC(=O)C(F)(F)C(F)(F)F,–,inactive
O=C(O)C(F)(F)OC(F)(F)C(F)(F)OC(F)(F)F,–,inactive
OCC(F)(F)OC(F)(F)C(F)(F)OC(F)(F)C(F)(F)OC(F)(F)F,30.7 µM (active) and 43.3 µM (active),–
CC(Cl)CN(C)C (centres undefined),–,inactive
OCC(F)(F)OC(F)(F)C(F)(F)OC(F)(F)CO,–,inactive
